Growth data for 29 compounds are collected here from PubChem BioAssay (NCI).

Holding throughout (assay): NCI-60 one-dose screen, 48 h (100 = growth as untreated, 0 = no growth, -100 = all killed)
Common to all, as to conditions: 10 µM unless noted

The subject of assay [1] is HCT-15 colon.
The test system of assay [2] is HT29 colon.
The subject of assay [3] is SNB-19 CNS.
Assay [4] concerns U251 CNS.
Assay [5] concerns PC-3 prostate.
In assay [6] the test system is SK-MEL-5 melanoma.
Assay [7] has as its system UACC-62 melanoma.
Assay [8] concerns LOX IMVI melanoma.
Assay [9] has as its system SK-MEL-28 melanoma.

The panel holds about 83,000 compounds, 20% with a hit somewhere; the sample as a whole holds those more often.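 Cells were grown in 96-well plates and exposed to the test compound at a single concentration for 48 hours; results are reported as percent growth, with values below 10 considered active.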 Values without a mark were called inactive. Active and inactive are the calls of the source.

Turning to `C=C1CCC2C(C)(CO)C(O)CCC2(C)C1CC(NCc1ccccc1)C1=CCOC1=O` (stereo unspecified), the growth in assay [1] was 105%; in assay [2] it was 99.6%; in assay [3] it was 101%; in [4] it was 96.2%; in [5] it was 101%; in assay [6], 113%. The growth is 94.5% in assay [7], 97.5% in assay [8] and 101% in assay [9].
Take `O=S(=O)(NCCNc1nccc(-c2c(-c3ccc(O)cc3)nc3sccn23)n1)c1cccc2ccccc12`: the growth was 100% in assay [1]; 102% in [2]; 99.7% in [3]; 95.3% in [4]; 97.5% in assay [5]; 102% in assay [6]. The growth in assay [7] is 106%; in [8], 101%; in [9], 111%.
Turning to `O=C(CN1CCN(c2cc3c(cc2F)c(=O)c(C(=O)N/N=C/c2ccccc2O)cn3C2CC2)CC1)N/N=C\c1ccccc1O`, the growth in assay [1] was 18.4%; in assay [2] it was 39.2%; in assay [3] it was 29.9%; in [4], 24.8%; in assay [5], 30.3%; in assay [6] it was -47.5% (active). In addition, the values for the growth in [7], in assay [8] and in [9] were 0.0993% (active), 2.01% (active) and 20.7%, respectively.
`COc1cc([N+](=O)[O-])c2ncccc2c1O`: the growth in assay [1] is 4.36% (active); in [2], 44.6%; in assay [3], 6.29% (active); in [4], 53.3%; in [5] it was 78.9%; in assay [6] it was -59.4% (active). Also, the growth in [7] was 15.8%; in assay [8], 66%; in [9], 28.5%.
Turning to `C=C1CCC2C3(C)COC(C)(C)OC3CCC2(C)C1C/C=C1/C(=O)OCC1Oc1ccccc1OC` (stereo unspecified), the growth in assay [1] is 43%; in assay [2] it was 56.4%; in assay [3], 88.7%; in assay [4], 100%; in [5] it was 90.5%; in assay [6] it was 95.4%. The growth in assay [7] was 80.4%; in [8], -3.97% (active); in assay [9], 101%.
For `O=C(Nc1cccc(-n2cc(-c3ccncc3)c(-c3ccc(Cl)c(O)c3)n2)c1)Nc1cccc(C(F)(F)F)c1`, the growth was 18.2% in assay [1]; 77.8% in assay [2]; 32.5% in assay [3]; 15.8% in assay [4]; 4.28% (active) in assay [5]; -25.5% (active) in assay [6]. The growth in assay [7] is 10.4%; in assay [8], 23.8%; in assay [9], 29.4%.
Regarding `COc1ccc(-c2cnoc2-c2ccc(OC)cc2O)cc1`, the growth in assay [1] is 26.7%; in assay [2] it was 24.1%; in assay [3], 42.4%; in assay [4] it was 25.6%; in assay [5] it was 53.2%; in assay [6] it was 15.8%. Besides, the figures for the growth in [7], in assay [8] and in assay [9] were 28.9%, 41.2% and 45%, respectively.
Turning to `CCN(CC)CCC(CNc1ccnc2cc(Cl)ccc12)c1ccc(Cl)cc1` (stereo unspecified), the growth in [1] was -9.14% (active); in assay [2], -4.66% (active); in assay [3], 10.7%; in assay [4], -61% (active); in [5], 36.9%; in assay [6] it was -96.3% (active). Further, the growth is -74.5% (active) in [7], -1.91% (active) in assay [8] and -91.8% (active) in assay [9].
For the compound `O=S(=O)(NCCNc1nccc(-c2c(-c3ccc(F)cc3)nc3sccn23)n1)c1ccc(F)cc1`, the growth in [1] was 59%; in assay [2], 52.1%; in [3] it was 88.5%; in assay [4] it was 79.8%; in assay [5] it was 75.3%; in assay [6], 70.8%. The values for the growth in assay [7], in [8] and in [9] were 71.6%, 58.3% and 87.6%, respectively.
For `CC(C)(C)n1cc(-c2ccnc(NCCNS(=O)(=O)c3ccc(C(F)(F)F)cc3)c2)c(-c2cccc(O)c2)n1`, the growth in assay [1] is 11.7%; in assay [2], 12.4%; in assay [3], 70.5%; in [4] it was 36.8%; in assay [5] it was 25.4%; in assay [6] it was 20.9%. Moreover, the growth is 64.1% in assay [7], 25.8% in assay [8] and 51.3% in [9].
Turning to `CC12CCC3C4(C)COC(c5ccccc5Cl)OC4CCC3(C)C1CC(C1=CCOC1=O)O2` (stereo unspecified), the growth in [1] is 41.2%; in [2], 57.1%; in assay [3], 78.7%; in assay [4] it was 74.1%; in assay [5], 47.9%; in assay [6] it was 17.1%. The growth in assay [7] was 45.8%; in [8] it was 58.6%; in [9] it was 60.5%.
As to `O=C(CSc1nc2ccccc2[nH]1)c1ccc(N2CCOCC2)cc1`, the growth in assay [1] is 99.4%; in [2], 113%; in assay [3] it was 98.7%; in assay [4], 103%; in assay [5] it was 100%; in assay [6], 105%. Moreover, the results for the growth in assay [7], in assay [8] and in [9] were 97.1%, 94.8% and 114%, respectively.
Consider `Cc1cc(N/N=C/c2nc(-c3ccccc3)oc2C)c2cc(Br)ccc2n1`, for which the growth is 43.6% in assay [1]; 65.6% in assay [2]; 91.2% in assay [3]; 38.5% in [4]; 79.5% in assay [5]; 103% in assay [6]. Further, the growth in [7] was 88.3%; in assay [8], -31.7% (active); in assay [9] it was 26%.
On to `Cn1ccc(=O)c(S(N)(=O)=O)c1`, for which the growth in assay [1] is 109%; in assay [2] it was 107%; in [3] it was 95.5%; in assay [4], 90.7%; in [5], 101%; in [6], 112%. Besides, the growth in assay [7] is 95.8%; in assay [8], 91.9%; in assay [9] it was 116%.
Consider `Cc1ccc(S(=O)(=O)Nc2c(Br)cc(Br)cc2C(N)=O)cc1`, for which the growth in assay [1] was 103%; in assay [2] it was 128%; in assay [3] it was 90.2%; in assay [4], 106%; in [5], 96.3%; in assay [6], 99.9%. Also, the results for the growth in assay [7], in assay [8] and in assay [9] were 98.5%, 102% and 100%, respectively.
For the compound `CCCC(=O)Oc1ccc(/C(=C(\C)c2ccccc2)c2ccc(OCCN(CC)CC)cc2)cc1`, the growth in [1] was 49.7%; in assay [2], 5.74% (active); in assay [3], 85.7%; in assay [4], 65.1%; in assay [5], 60.7%; in assay [6] it was 64.1%. Further, the growth in assay [7] was 80.4%; in [8], 79.8%; in assay [9], 68.3%.
As for `CCOC(=O)c1cn2c3c(cc(C)cc3c1=O)C(=O)/C(=C/c1ccccc1)C2`, the growth in assay [1] was 109%; in [2], 105%; in assay [3], 84.4%; in [4] it was 83.3%; in [5], 99%; in assay [6], 91.3%. Besides, the growth in assay [7] is 68.1%; in [8] it was 94.5%; in assay [9], 93.8%.
As to `Cc1ccc(-c2nc(C#N)c(S(=O)(=O)n3nc(-c4ccccc4)cc3N)o2)cc1`, the growth is 67.6% in assay [1]; 56% in assay [2]; 93.7% in assay [3]; 96.7% in [4]; 101% in [5]; 99.8% in assay [6]. Besides, the growth in [7] is 94.3%; in assay [8], 28%; in [9], 108%.
For the compound `COc1ccc(Cn2cc3c(c2-c2cc(OC)c(OC)c(OC)c2)CCc2cnoc2-3)cc1`, the growth in [1] is 17.5%; in [2], 11%; in assay [3] it was 44.3%; in assay [4], 29.3%; in assay [5] it was 25.7%; in assay [6], 17%. Besides, the growth in [7] was 40.5%; in assay [8], 38.1%; in assay [9], 45%.
`C=C1CCC[C@]2(C)CCC[C@H](C)[C@@H](OC(C)=O)[C@@H]3OC(=O)C(=C)[C@@H]3C[C@H]1O2`: the growth in assay [1] was 65.9%; in assay [2] it was 67.8%; in assay [3] it was 88.9%; in assay [4], 72.5%; in assay [5], 53%; in [6] it was 72.7%. Further, the growth in assay [7] is 58%; in assay [8] it was 72.2%; in assay [9], 95.2%.
Regarding `CC(C)(C)n1cc(-c2ccnc(NCCNS(=O)(=O)c3ccc(Cl)cc3)c2)c(-c2cccc(O)c2)n1`, the growth in [1] is 15.1%; in assay [2], 16.6%; in [3], 76.6%; in assay [4], 46.1%; in [5], 34.5%; in assay [6], 25%. For the same compound, the figures for the growth in [7], in [8] and in assay [9] were 71.7%, 41.5% and 63.3%, respectively.
Turning to `CN(C)CCOC(=O)Nc1ccccc1Cl`, the growth in [1] was 103%; in [2], 110%; in assay [3] it was 104%; in assay [4], 108%; in assay [5] it was 93.5%; in assay [6] it was 104%. The results for the growth in assay [7], in assay [8] and in assay [9] were 110%, 101% and 115%, respectively.
Turning to `O=c1ccn(C2CC(O)C(O)C(CO)O2)c(=O)[nH]1` (stereo unspecified), the growth in assay [1] was 117%; in assay [2], 113%; in assay [3], 110%; in assay [4], 125%; in assay [5], 89.5%; in [6], 137%. For the same compound, the growth is 105% in assay [7], 109% in [8] and 109% in assay [9].
As for `CCOC(=O)/C(C#N)=C1/C(=O)Nc2ccccc21`, the growth in assay [1] was 106%; in assay [2] it was 112%; in [3], 104%; in [4], 113%; in assay [5] it was 94.2%; in assay [6], 115%. Moreover, the growth was 103% in assay [7], 99% in assay [8] and 115% in [9].
Take `CCCCCCCCCCCCCCCCCCNC(=O)[C@H]1CSC(c2ccc(OC)cc2O)N1` (stereo partly specified): the growth in assay [1] is 80.7%; in assay [2], 45.3%; in assay [3], 81.2%; in [4], 63.9%; in [5], 69.7%; in [6], 93.1%. The growth is 74.9% in [7], 62.4% in assay [8] and 50.5% in [9].
On to `S=c1[nH]nc(-c2cc3ccc2CCc2ccc(cc2)CC3)n1C1CC1`, for which the growth in [1] was 96.6%; in assay [2], 95.7%; in [3] it was 95.5%; in [4], 97.4%; in assay [5], 95.8%; in [6], 95.7%. The growth was 80.2% in [7], 95% in [8] and 102% in [9].
As to `Fc1ccc(Nc2nc(NCCNc3ccnc4cc(Cl)ccc34)nc(N3CCOCC3)n2)cc1`, the growth in assay [1] was 10.5%; in [2], -45.5% (active); in [3], 86.7%; in [4] it was 39%; in [5], 38.2%; in [6], 43.2%. The growth in assay [7] is 47.7%; in assay [8], 15.5%; in assay [9], -98.5% (active).
`COc1ccc(/C=C2/C(=O)NC(SCC(=O)N3CCN(c4cc5c(cc4F)c(=O)c(C(=O)O)cn5C4CC4)CC3)=NC2N)cc1OC` (stereo unspecified): the growth in assay [1] is 98.9%; in [2] it was 112%; in assay [3], 102%; in assay [4], 102%; in assay [5], 99.2%; in assay [6] it was 104%. Besides, the values for the growth in assay [7], in assay [8] and in assay [9] were 102%, 103% and 105%, respectively.
On to `COc1ccc(OC)c(C2OC(c3ccc4ccccc4c3O)=NN2C(C)=O)c1` (stereo unspecified), for which the growth in [1] is 62%; in assay [2], 61.1%; in assay [3], 81.1%; in [4], 83.3%; in assay [5], 59.3%; in assay [6], 58.4%. For the same compound, the growth was 69.1% in [7], 63.9% in [8] and 78.6% in assay [9].
